Measured values published in PubChem BioAssay AID1159580 (chemical genetic matrix, 2015).
Where “and” joins values, the source holds several entries; their conditions need not be identical. Identical values can stand only once. Screen size: about 5,500 compounds; about 2,000 (36%) were called active. About 18% were inconclusive and are not listed. No stated cut-off is given here; in the data, active means normalized growth mostly below about 0.91 (no sharp cut-off); inconclusive means no clear call, values can overlap the other calls; inactive means mostly above about 0.92. This is one part of the list.

Assay: chemical genetic growth profiling, strain panel (AID 1159580);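 further: tested at 20 µM; growth read once vehicle control cultures reached saturation at 30 °C; 1 = growth at the plate median or of vehicle wells; lower values mean less growth of the strain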
Settings: S. cerevisiae deletion strains, growth OD

Measured: normalized growth

CCCCCCc1ccc(O)cc1O
active: locus YAL013W, strain DEP1, hits give low values 0.677 | locus YAL026C, strain drs2, hits give low values 0.747 | locus YBR009C, strain hhf1, hits give low values 0.788 | locus YBR023C, strain chs3, hits give low values 0.89 | locus YBR231C, strain swc5, hits give low values 0.865 | locus YCL011C, strain gbp2, hits give low values 0.896 | locus YCL016C, strain dcc1, hits give low values 0.912 | locus YCL029C, strain bik1, hits give low values 0.877 | locus YCL061C, strain MRC1, hits give low values 0.906 | locus YDL192W, strain arf1, hits give low values 0.798 | locus YDR101C, strain arx1, hits give low values 0.84 | locus YDR137W, strain rgp1, hits give low values 0.608 | locus YDR159W, strain sac3, hits give low values 0.525 | locus YDR318W, strain mcm21, hits give low values 0.794 | locus YDR388W, hits give low values 0.868 | locus YDR392W, strain spt3, hits give low values 0.283 | locus YDR502C, strain sam2, hits give low values 0.814 | locus YEL003W, strain gim4, hits give low values 0.911 | locus YER155C, strain BEM2 (second series), hits give low values 0.642 | locus YER155C, strain BEM2, hits give low values 0.875 | locus YGL078C, strain dbp3, hits give low values 0.885 | locus YGL086W, strain mad1, hits give low values 0.783 | locus YGL173C, strain kem1, hits give low values 0.883 | locus YGL248W, strain PDE1, hits give low values 0.868 | locus YGL253W, strain hxk2, hits give low values 0.893 | locus YGR135W, strain pre9, hits give low values 0.85 | locus YGR252W, strain gcn5, hits give low values 0.752 | locus YHR013C, strain ard1, hits give low values 0.822 | locus YHR030C, strain SLT2, hits give low values 0.804 | locus YHR079C, strain IRE1 (second series), hits give low values 0.832 | locus YHR142W, strain chs7, hits give low values 0.838 | locus YHR200W, strain rpn10, hits give low values 0.903 | locus YIL125W, strain kgd1, hits give low values 0.88 | locus YIR030C, strain dcg1, hits give low values 0.917 | locus YJL095W, strain BCK1 (second series), hits give low values 0.887 | locus YJL095W, strain BCK1, hits give low values 0.737 and 0.818 | locus YJL129C, strain trk1, hits give low values 0.85 | locus YJL164C, strain tpk1, hits give low values 0.841 | locus YJL166W, strain qcr8, hits give low values 0.85
inactive: locus YAL021C, strain ccr4, hits give low values 0.955 | locus YAL030W, strain snc1, hits give low values 0.961 | locus YBL061C, strain skt5, hits give low values 0.927 | locus YBR021W, strain FUR4, hits give low values 0.977 | locus YBR171W, strain sec66, hits give low values 0.973 | locus YBR229C, strain ROT2, hits give low values 0.967 | locus YBR279W, strain paf1, hits give low values 0.968 | locus YCL069W, strain vba3, hits give low values 0.972 | locus YCR088W, strain abp1, hits give low values 0.939 | locus YDL005C, strain med2, hits give low values 0.988 | locus YDL035C, strain GPR1, hits give low values 0.872 | locus YDL040C, strain nat1, hits give low values 0.973 | locus YDL074C, strain BRE1, hits give low values 0.786 | locus YDL101C, strain DUN1, hits give low values 0.95 | locus YDL185W, strain tfp1, hits give low values 0.956 | locus YDR001C, strain nth1, hits give low values 0.975 | locus YDR069C, strain doa4, hits give low values 0.939 | locus YDR150W, strain NUM1, hits give low values 0.942 | locus YDR162C, strain NBP2, hits give low values 0.884 | locus YDR195W, strain ref2 1.12 | locus YDR297W, strain sur2, hits give low values 0.948 | locus YDR334W, strain swr1, hits give low values 0.988 | locus YDR335W, strain msn5, hits give low values 0.96 | locus YEL037C, strain rad23, hits give low values 0.976 | locus YEL061C, strain CIN8 (second series), hits give low values 0.983 | locus YEL061C, strain CIN8, hits give low values 0.943 | locus YER015W, strain faa2, hits give low values 0.978 | locus YER016W, strain bim1, hits give low values 1.05 | locus YER110C, hits give low values 0.987 | locus YER111C, strain swi4, hits give low values 0.976 | locus YER167W, strain BCK2, hits give low values 0.923 | locus YFR010W, strain ubp6, hits give low values 0.971 | locus YGL167C, strain pmr1, hits give low values 0.981 | locus YGL227W, strain vid30, hits give low values 0.977 | locus YGL240W, strain doc1, hits give low values 0.899 | locus YGR078C, strain PAC10, hits give low values 0.882 | locus YHR027C, strain rpn1, hits give low values 0.966 | locus YHR079C, strain IRE1, hits give low values 0.862 | locus YHR094C, strain hxt1, hits give low values 0.964 | locus YHR129C, strain ARP1, hits give low values 0.949 | locus YIL066C, strain RNR3, hits give low values 0.967 | locus YIL073C, strain SPO22, hits give low values 0.811 | locus YJL092W, strain hpr5, hits give low values 0.943 | locus YJL115W, strain asf1, hits give low values 0.993 | locus YJL134W, strain LCB3, hits give low values 0.96 | locus YJL154C, strain vps35, hits give low values 0.993 | locus YJL168C, strain set2, hits give low values 0.947 | locus YJL187C, strain SWE1 (second series), hits give low values 0.931
